Laboratory results taken from a collection of fitness landscapes (doi:10.1016/j.celrep.2020.107928).
Over roughly 81,000 sequences, “one-hybrid fitness for binding NBS DNA” has its median near -0.1; the highest 2% begin near 0.36. The entries come from a sample that favours the highest values as a whole.

B1: Caulobacter ParB omega fusion; a variant is named by its letters at X, in order, B8GW30 (parent)
chain: MESVVVGEPGMSEGRRGLGRGLSALLGEVDAAPAQAPGEQLGGSREAPIEILQRNPDQPRRTFREEDLEDLSNSIREKGVLQPILVRPSPDTAGEYQIVAGERAWRAAQRAGLKTVPIMVRELDDLAVLEIGIIENVQRADLNVLEEALSYKVLMEKFERTQENIAQTIGKSXSHVANXMRLLXLPDEVQSYLVSGELTAXHARAIAAAADPVALAKQIIEGGLSVRETEALARKAPNLSAGKSKGGRPPRVKDTDTQALESDLSSVLGLDVSIDHRGSTGTLTITYATLEQLDDLCNRLTRGI

Variants of: B1
Assay: one-hybrid fitness for binding NBS DNA (the Noc-binding site; scaled: cognate 1, non-cognate 0); higher = stronger binding
Conditions: with NBS DNA site
How it was run: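 Pre- and post-selection plasmids were Illumina-sequenced, three replicate libraries were pooled, and any variant with under 10 reads was removed. The libraries were Caulobacter ParB with four specificity codons randomised, selected in E. coli USO through a HIS3 reporter whose site is 19 bp from the promoter. Cells grew 48 hours at 37°C on M9 without histidine, with 0.1 mM IPTG and 5 mM 3-AT. Fitness is the log change in variant-to-wild-type read ratio, rescaled against cognate and non-cognate.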

one-hybrid fitness for binding NBS DNA, 0.326:
RHKH

one-hybrid fitness for binding NBS DNA, 0.525:
QCRV

one-hybrid fitness for binding NBS DNA, 0.425:
KQKR
KKKS

one-hybrid fitness for binding NBS DNA, 0.574:
QRRV

one-hybrid fitness for binding NBS DNA, 0.439:
QRHV

one-hybrid fitness for binding NBS DNA, 0.372:
RWKR
QYKV

one-hybrid fitness for binding NBS DNA, 0.453:
QRNV
MVEC

one-hybrid fitness for binding NBS DNA, 0.397:
RIWS
KCKR
QRQV

one-hybrid fitness for binding NBS DNA, 0.395:
QAST

one-hybrid fitness for binding NBS DNA, 0.333:
TCRR

one-hybrid fitness for binding NBS DNA, 0.883:
QTKT

one-hybrid fitness for binding NBS DNA, 0.275:
QRFV

one-hybrid fitness for binding NBS DNA, 0.39:
RRRC

one-hybrid fitness for binding NBS DNA, 0.283:
RRRP

one-hybrid fitness for binding NBS DNA, 0.448:
KRTS

one-hybrid fitness for binding NBS DNA, 0.259:
RWVR

one-hybrid fitness for binding NBS DNA, 0.4:
KMKR
RKRC

one-hybrid fitness for binding NBS DNA, 0.563:
KRTR

one-hybrid fitness for binding NBS DNA, 0.317:
QLSS

one-hybrid fitness for binding NBS DNA, 0.452:
QRGV

one-hybrid fitness for binding NBS DNA, 0.701:
RHKR

one-hybrid fitness for binding NBS DNA, 0.396:
KHKR
QSRV

one-hybrid fitness for binding NBS DNA, 0.23:
RCRN

one-hybrid fitness for binding NBS DNA, 0.201:
NMKR

one-hybrid fitness for binding NBS DNA, 0.517:
QTVT

one-hybrid fitness for binding NBS DNA, 0.409:
TRHR

one-hybrid fitness for binding NBS DNA, 0.389:
TRGR

one-hybrid fitness for binding NBS DNA, 0.424:
QRAV
QSST

one-hybrid fitness for binding NBS DNA, 0.583:
KRTT

one-hybrid fitness for binding NBS DNA, 0.393:
RRWC

one-hybrid fitness for binding NBS DNA, 0.555:
KTKR

one-hybrid fitness for binding NBS DNA, 0.218:
FSKR

one-hybrid fitness for binding NBS DNA, 0.56:
RIRS

one-hybrid fitness for binding NBS DNA, ≤ 0.2:
YFYC
QASC
LDYW
GGII
RWKP
RPKR
RDKR
FTQR
PCEF
PQIS
NIFS
NWPM
QHVW
NGRT
SSRN
GTQF
RCIC
RREN
NKTG
YEAN
WTTS
MTMK
HRPA
GPSL
CRYG
RRYD
RRPN
RPYS
RRPD
VRHA
LNEM
ADCG
SSQM
DSAV
PELK
STQD
GVGA
SIFQ
KCTT
KRTP
KCTR
NRTT
KPTR
KRTN
EFMG
NTNM
VSAH
NKSI
GMFR
SFAG
TRDR
TRHN
ARGR
TCGR
TCNR
TCHR
RYPE
FLFY
CVRG
MMMT
PQRS
PARP
AWAT
NMTI
LVAP
RIWP
RIRD
RIND
RIIS
RIWD
RIDS
RIRP
DTYS
SANL
RGWI
YSMI
YTKY
IQNI
RIHN
RIHD
NKNM
WYVV
QYSV
QYYV
IYVV
WYRV
IYIV
QYVV
QYDV
YGDI
FTRD
NWLT
YDPL
LENS
ALND
TGNW
KHVR
KKVR
KTKP
KTVR
KHKS
KKVT
NKKT
SSSH
GTSM
MDYV
FTRY
SQTT
RWDE
GLVI
CLLR
FWPP
KYYR
SYVR
FWDR
SYYR
KMVR
DYKR
RDNL
KNNH
FMCG
KYLR
VTMQ
RNIC
AMWM
TRYP
RGPH
VTSA
MRFI
CKWS
KPKR
DQKR
KKKN
KKVS
FPKR
NQKR
YLQM
MIYY
WSMT
YVTI
WDTC
QADV
QMDV
QSDV
QAYV
QMYV
QSSV
QCSV
QSYV
RQRI
SPGV
RRPE
QMVE
VKVA
CPHR
FHQR
DFQV
QCQV
QCAV
QPCV
SFRV
QPQV
QCCV
SHME
HLRR
GKSS
ALAR
NTES
QKDV
QTYV
QPRV
QKYV
QTDV
QSGV
QCYV
LALN
NRHK
IQAC
EASL
KDSS
WRLM
VHFW
QHQV
QPHV
QREV
QRDV
QHYV
QCNV
KSRF
EDAY
VSIE
RVLI
FHTT
NSFQ
LEVT
QGST
QSSN
QHSQ
QHSC
QASD
QASN
QLSH
TKRI
FEYS
SKTD
HPSA
RYAA
WFRC
AMMM
SFTI
QPST
KDHS
NTKT
DTKT
IWTS
SWRY
VSWL
RKYC
RCWC
RSWC
MVES
RKDC

one-hybrid fitness for binding NBS DNA, 0.553:
QCST

one-hybrid fitness for binding NBS DNA, 0.26:
RRYN

one-hybrid fitness for binding NBS DNA, 0.237:
QYAA

one-hybrid fitness for binding NBS DNA, 0.202:
RRRD

one-hybrid fitness for binding NBS DNA, 0.45:
QMRV

one-hybrid fitness for binding NBS DNA, 0.446:
QHST

one-hybrid fitness for binding NBS DNA, 0.578:
RRES

one-hybrid fitness for binding NBS DNA, 0.427:
KKKT

one-hybrid fitness for binding NBS DNA, 0.376:
QARV

one-hybrid fitness for binding NBS DNA, 0.34:
MVER

one-hybrid fitness for binding NBS DNA, 0.661:
RRIS
RRYS

one-hybrid fitness for binding NBS DNA, 0.249:
RRPC

one-hybrid fitness for binding NBS DNA, 0.3:
NKKR

one-hybrid fitness for binding NBS DNA, 0.366:
WYCV

one-hybrid fitness for binding NBS DNA, 0.342:
KSKR

one-hybrid fitness for binding NBS DNA, 0.392:
QYRV
FCKR

one-hybrid fitness for binding NBS DNA, 0.301:
TRYR

one-hybrid fitness for binding NBS DNA, 0.413:
RIYS
QLST

one-hybrid fitness for binding NBS DNA, 0.682:
TRRR

one-hybrid fitness for binding NBS DNA, 0.378:
SYKR
QHRV

one-hybrid fitness for binding NBS DNA, 0.447:
SFQV

one-hybrid fitness for binding NBS DNA, 0.311:
QIST

one-hybrid fitness for binding NBS DNA, 0.338:
RRIH

one-hybrid fitness for binding NBS DNA, 0.74:
RRRS

one-hybrid fitness for binding NBS DNA, 0.618:
RRRN

one-hybrid fitness for binding NBS DNA, 0.318:
QVST
RRDC

one-hybrid fitness for binding NBS DNA, 0.399:
RRIC

one-hybrid fitness for binding NBS DNA, 0.76:
RCKR

one-hybrid fitness for binding NBS DNA, 0.205:
AAKR

one-hybrid fitness for binding NBS DNA, 0.414:
KYKR

one-hybrid fitness for binding NBS DNA, 0.214:
RIFS
QCHV

one-hybrid fitness for binding NBS DNA, 0.348:
QRYV

one-hybrid fitness for binding NBS DNA, 0.486:
FWPR

one-hybrid fitness for binding NBS DNA, 0.388:
QRSV

one-hybrid fitness for binding NBS DNA, 0.406:
QRCV

one-hybrid fitness for binding NBS DNA, 0.207:
RCES

one-hybrid fitness for binding NBS DNA, 0.248:
RHVR

one-hybrid fitness for binding NBS DNA, 0.576:
QTRV

one-hybrid fitness for binding NBS DNA, 0.221:
QCGV

one-hybrid fitness for binding NBS DNA, 0.313:
RRYC

one-hybrid fitness for binding NBS DNA, 0.466:
TRNR

one-hybrid fitness for binding NBS DNA, 0.381:
RIHS

one-hybrid fitness for binding NBS DNA, 0.568:
RRPS

one-hybrid fitness for binding NBS DNA, 0.523:
KKKR

one-hybrid fitness for binding NBS DNA, 0.41:
IYPV
QKRV

one-hybrid fitness for binding NBS DNA, 0.206:
RRIN

one-hybrid fitness for binding NBS DNA, 0.445:
RINS
